High-throughput results: PubChem, National Center for Advancing Translational Sciences (NCATS)
HP1b chromo inh: blocks HP1-beta chromodomain binding to methylated histone tails; 390,000 tested, 0.56% active; P83916; AlphaScreen HP1-beta / biotin-H3K9me3 peptide binding; Potency, µM (doses to about 114 µM), for the others: top-dose activity change, negative = inhibition, usual class: inhibitors; also: potency is read from the fitted curve at half-maximal effect; nearly all actives have a fitted effect of over 70% in size
Target sequence (P83916 whole entry, looked up): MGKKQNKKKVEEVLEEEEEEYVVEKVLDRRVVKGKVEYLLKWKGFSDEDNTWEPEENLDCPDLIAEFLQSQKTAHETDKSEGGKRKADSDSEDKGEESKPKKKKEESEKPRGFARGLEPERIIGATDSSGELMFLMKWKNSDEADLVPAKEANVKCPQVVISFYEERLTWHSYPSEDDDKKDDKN
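HP1-beta protein (50 nM final) preincubated 30 min at room temperature with biotinylated H3(1-18)K9me3 peptide (50 nM) in PBS pH 7.4, 0.01% Tween-20, then compound added for 30 min. AlphaScreen streptavidin donor/nickel chelate acceptor beads (10 ug/mL final), 30 min dark, luminescence read.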
CtBP-E1A blk: CtBP/E1A binding inhibition | AlphaScreen GST-E1A/His-CtBP binding, 1536-well; hits give low values | activity change, % (no concentration beside the values) | 340,000 tested, 0.49% active; in the data active = activity change below about -65%; inconclusive = mostly about -30% to -63%; also: % is scaled to controls: 0 for no effect and ±100 for the full control effect
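GST-E1A and His-tagged CtBP (125 nM each as 5X stock) were preincubated with pin-transferred compound for 2 h at 37 °C in the dark, then glutathione donor and nickel acceptor beads were added for 1 h before AlphaScreen reading.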
G9a inh: blocks human histone lysine methyltransferase G9a; Q96KQ7; G9a H3K9 monomethylation, AlphaScreen, 2 h; Potency, µM (series often up to 102 µM), for the others: top-dose activity, negative = inhibition, actives largely listed as inhibitors; 350,000 tested, 8.8% active; also: potency is read from the fitted curve at half-maximal effect; % is scaled to controls: 0 for no effect and ±100 for the full control effect; nearly all actives have a fitted effect of over 75% in size
Target sequence (Q96KQ7 913-1193 limits assumed): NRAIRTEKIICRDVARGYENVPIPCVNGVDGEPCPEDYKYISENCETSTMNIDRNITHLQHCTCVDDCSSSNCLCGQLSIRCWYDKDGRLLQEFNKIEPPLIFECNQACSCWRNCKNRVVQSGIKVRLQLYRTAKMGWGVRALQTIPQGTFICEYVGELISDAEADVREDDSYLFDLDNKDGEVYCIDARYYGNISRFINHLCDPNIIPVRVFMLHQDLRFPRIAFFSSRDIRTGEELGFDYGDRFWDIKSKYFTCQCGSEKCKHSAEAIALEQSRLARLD
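G9a (20 nM) preincubated 15 min RT with compounds, then 500 nM biotinylated H3K9 peptide and 20 uM SAM added; 2 h RT reaction. Monomethyl-H3K9 product detected by AlphaScreen with anti-H3K9me1 antibody, streptavidin donor and anti-rabbit IgG acceptor beads.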
Six1-Eya2 blk: inhibitors of human Six1/Eya2 interaction; activity change, % (test concentration not listed); 360,000 tested, 0.56% active; AlphaScreen GST-Six1/His-Eya2 binding, biochemical; hits give low values; in the data active = activity change below about -65%; inconclusive = mostly about -30% to -63%; also: % is scaled to controls: 0 for no effect and ±100 for the full control effect
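AlphaScreen with GST-Six1 and His-Eya2 (5X mix: 250 nM and 500 nM), glutathione donor and nickel acceptor beads; buffer 50 mM Tris pH 8.0, 300 mM NaCl, 1 mM TCEP; 1 h at 37 C in the dark.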
BAZ2B block: inhibitors of human BAZ2B bromodomain. Q9UIF8. AlphaScreen BAZ2B-H3K14Ac peptide displacement. Potency, µM (titrated, usually from 114 µM), for inactives: at the top dose activity change, negative = inhibition, usual class: inhibitors. 360,000 tested, 4.4% active. AID 504333; also: potency is read from the fitted curve at half-maximal effect; % is scaled to controls: 0 for no effect and ±100 for the full control effect; nearly all actives have a fitted effect of over 60% in size
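Complex of BAZ2B and biotin-H3K14Ac (50 nM apiece) forms over 30 min at RT, then faces library compounds up to 110 uM for another 30 min; AlphaScreen beads added, 20 min dark incubation, luminescence read.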
JMJD2A Tudor inh: inhibitors of human JMJD2A Tudor domain. AlphaScreen JMJD2A-Tudor / H3K4me3 peptide binding. AID 504339. 390,000 tested, 4.4% active. O75164. Potency, µM (highest dose often 114 µM), for the others: top-dose activity change, negative = inhibition, usual class: inhibitors; also: potency is read from the fitted curve at half-maximal effect; % is scaled to controls: 0 for no effect and ±100 for the full control effect; nearly all actives have a fitted effect of over 50% in size
Active calls of the source: *; ? = inconclusive; . = not tested or not shown; ! = not active in a repeat; [ ] = remark or other dose. Sampled rows, rich in hits. Any-hit rate of the full collection: about 10%. Unless noted, calls follow the shape of the dose curve; as a rule, active = well fitted inhibition curve with a large enough effect; inconclusive = small, poorly fitted or top-dose-only effect; inactive = no such curve, though single readings can be large or run the other way.

SMILES | HP1b chromo inh | CtBP-E1A blk | G9a inh | Six1-Eya2 blk | BAZ2B block | JMJD2A Tudor inh
CCN(c1ccc(NC(=O)COC(=O)C2CCN(c3ccc(C(F)(F)F)cn3)CC2)cc1)C(C)C | ? | ? | . | ? | . | 10µM*
COC(=O)c1ccc(CN2CCN(C3CCCC3)C(CCO)C2)cc1 (centres undefined) | 13% | 3 | -36% | 0 | 7% | 10%
CCN(CC(=O)Nc1ccc(NC(C)=O)cc1)C(=O)Cc1coc2cc(C)c(C)cc12 | 21% | 0 | 50µM* | -8 | 6% | -15%
S=C(c1ccc(-c2ccc(Cl)cc2Cl)o1)N1CCCC1 | ? | . | . | -2 | -14% | 50µM*
O=C(NCc1ccccc1)c1ccc2c(c1)sc1nc(-c3ccc(F)cc3)cn12 | 67% | . | 6%[59 µM] | . | -14% | -14%
CC(C)c1ccc(C2C(C(=O)c3ccco3)=C(O)C(=O)N2CCN2CCOCC2)cc1 (centres undefined) | 30% | 20 | 50µM* | 6 | -7% | -12%
Cc1ccc(NC(=O)CCNC(=O)Nc2ccccc2)cc1S(=O)(=O)N(C)C | 11% | -4 | 5%[2.33 µM] | 6 | -1% | -26%
CC(C)n1c(=S)[nH]c2cc(Cl)ccc21 | 11% | . | 10µM* | -7 | ? | ?
Cc1ccccc1-n1c(-c2ccc(Br)o2)n[nH]c1=S | 21% | 6 | . | 0 | . | 25µM*
Cc1cc2cc(C(c3nnnn3Cc3ccco3)N3CCc4ccccc4C3)c(=O)[nH]c2cc1C (centres undefined) | 12% | 15 | ? | -5 | 45µM* | -35%
COc1ccccc1OCCn1c(SCC(=O)O)nc2ccccc21 | 15% | . | 40µM* | -3 | ? | -46%
COc1ccc(CC(=O)Nc2ccccc2N2CCCC2)cc1 | 7% | -7 | . | -6 | ? | -36%
CNCCCC1c2ccccc2C=Cc2ccccc21 | 10% | -13 | 22%[59 µM] | 0 | -3% | -14%
O=C(CCN1C(=O)/C(=C\C=C\c2ccccc2)SC1=S)Nc1cccc(C(=O)O)c1 | ? | -11 | . | -11 | 20µM* | 50µM*
COc1ccc(C=NNc2ccc(S(=O)(=O)Nc3ccccc3C(=O)O)cc2[N+](=O)[O-])c(OC)c1 | 20µM* | . | . | -27 | . | 35µM*
Cc1cc(C)cc(NC(=O)c2cnn(-c3ccccc3)c2C2CCNCC2)c1 | 18% | . | 40µM* | 8 | -27% | -22%
Brc1ccc(C2Nc3cccc4cccc(c34)N2)s1 | ? | 13 | 25µM* | 2 | ? | -32%
OCCN1CCN(C(=S)NCCc2ccccc2)CC1 | 27% | 10 | -1%[59 µM] | 2 | -2% | 0%[11.4 µM]
S=c1[nH]c2cc(Cl)ccc2s1 | -9% | 5 | 1.8µM* | 5 | -1%[57.1 µM] | ?
COc1ccc(C(=O)Nc2nc3c(s2)CCc2cc(OC)ccc2-3)cc1 | -12% | . | 6.3µM* | . | -22% | -28%
CC(C)(C)C(=O)Nc1ccc(N2CCN(S(C)(=O)=O)CC2)cc1 | 19% | 12 | 15%[59 µM] | 5 | -8% | -2%
CCCc1nn2c(=O)cc(COC(=O)c3cccc(NC(=O)CCc4ccccc4)c3)nc2s1 | 40% | . | 15%[59 µM] | . | -8% | -21%
COc1c(C)cc(C(=O)C2CCCN(C(=O)c3cc4nc(C)cc(C)n4n3)C2)cc1C (centres undefined) | 29% | -2 | 1% | -3 | 4% | -12%
Cn1cnc(S(=O)(=O)N2CCCC(C(=O)NCc3ccc(Cl)cc3)C2)c1 (centres undefined) | 19% | . | 17%[59 µM] | . | -7% | -2%
COc1ccc(C(=O)/C(=C\c2ccco2)N2C=CC=CC2=C(C#N)C#N)cc1 | 8% | -2 | 11%[2.33 µM] | -11 | -13% | -34%
SMILES | HP1b chromo inh | CtBP-E1A blk | G9a inh | Six1-Eya2 blk | BAZ2B block | JMJD2A Tudor inh
Cc1ccc(C(=O)Nc2nnc(-c3ccco3)o2)cc1C | 37% | -14 | 6% | -22 | ? | -5%
Cc1ccc(NC2=C/C(=N\S(=O)(=O)c3cccs3)c3ccccc3C2=O)c(C)c1 | 5.6µM* | -85* | 7.9µM* | -84* | 3.5µM* | 4.5µM*
Cc1ccc([C@H]2Nc3ccc(S(=O)(=O)Nc4cccc(Cl)c4C)cc3[C@H]3C=CC[C@H]32)cc1 | 1% | . | 14µM* | . | ? | ?
Cc1[nH]c2ccc(-c3n[nH]c(=S)n3Cc3ccccc3)cc2c1C | 9% | -22 | 7.9µM* | ? | ? | ?
CC1CCC(C(C)C)C(OCC(O)C[N+]2(C)CCCCC2)C1 (centres undefined) | ? | 0 | 50µM* | 6 | -29% | -11%
CC(C)(C)c1ccc(C(=O)NNc2cc(N3CCOCC3)nc(N3CCOCC3)n2)cc1 | 27% | -3 | -15%[12.7 µM] | -1 | ? | -29%[57.1 µM]
C=CCSc1nnc(CCCCCN2C(=O)c3cccc4cccc(c34)C2=O)o1 | 25% | -5 | 7%[59 µM] | 5 | 2% | 6%
O=C1c2cccnc2C(Nc2ccc(Br)cc2Br)N1Cc1cccs1 (centres undefined) | . | . | -24% | . | -24% | .
O=C1c2cccnc2C(Nc2ccc(F)c(Cl)c2)N1Cc1cccs1 (centres undefined) | 17% | -6 | 50µM* | -2 | ? | -10%
CCCC1=Nc2cc(C(=O)NC3CCCC3)ccc2Sc2ccc(C)cc21 | 11% | . | -4%[59 µM] | . | -14% | -8%
COc1cc(NC(=O)c2ccccc2)c(OC)cc1NC(=O)Cc1ccc(C)cc1 | 31% | -2 | -1% | 1 | -5% | -2%
COc1ccc(OC)c(C(=O)NC(CC(N)=O)c2ccc(NCc3ccccn3)c([N+](=O)[O-])c2)c1 (centres undefined) | 39% | -14 | -2% | -13 | ? | -19%
Cc1cccc(C)c1NC(=O)C(c1cc2ccccc2o1)N1CCC(c2ccccc2)CC1 (centres undefined) | . | 9 | . | 0 | . | .
COc1cccc2c(=O)c3c(oc12)CCCC3 | . | 2 | . | -23 | . | .
O=C1c2cc(O)cc(O)c2C(=O)c2c1cc(O)c([C@@H](CO)CCO)c2O | ? | ? | . | ? | . | 79µM*
NCCCCNc1ncnc2ccc(-c3ccc4c(c3)OCO4)cc12 | . | . | . | . | . | -32%
O=C(CCN1C(=O)/C(=C/c2ccccc2Cl)SC1=S)NN1CCOCC1 | 31% | -14 | 10% | 6 | -9%[57.1 µM] | -10%
